This is one part of a sample in which hits are shown more often than they occur.
KDM5B inhibitor = KDM5B demethylase inhibition | Q9UGL1 | KDM5B demethylase, FDH-coupled NADH fluorescence (FDH is formaldehyde dehydrogenase) | Potency, µM (series often up to 57.7 µM), actives largely listed as inhibitors | 220,000 compounds, 2.6% hits | AID 1347165; active = well fitted inhibition curve with a large enough effect; note: 0% is about no effect; nearly all actives have a fitted effect of over 70% in size
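Here, H3K4me3 peptide (12.5 µM in substrate mix) is demethylated by KDM5BΔAP, 200 nM final, after 10 min compound exposure. Formaldehyde product is coupled through FDH (0.25 U/mL in mix) to NADH fluorescence; 30-min ΔRFU feeds dose-response curves.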
Starred values were filed as active, the others as inactive; i = inactive. Potency is the fitted concentration of half-maximal effect.

SMILES	KDM5B inhibitor
CC(C)CNC(=O)COC(=O)c1ccc(Br)cc1	i
CN(C)[C@@H]1[C@@H](NC(=O)CCc2nc3ccccc3[nH]c2=O)[C@H]2CCO[C@H]21	28.2µM*
CCCNC(=O)NCc1nc(-c2ccc(OCC)cc2)oc1C	i
CC1(C(=O)N2CCOCC2)CN(Cc2ccccc2)Cc2ccc(Nc3ccccc3)nc21 (configuration not stated)	28.2µM*
CN(c1ccccc1)c1ccc2nnc(-c3cc(C(=O)N4CCCCC4)ccn3)n2n1	i
COc1ccc(-c2cc(-c3ccc4cn[nH]c4c3)cn3cncc23)cn1	10µM*
CC(NC(=O)c1cc(S(=O)(=O)N(C)C)ccc1Br)c1cc2ccccc2o1 (configuration not stated)	i
CC(C)(C)NC(=O)N1CCCOCCNC(=O)[C@@H]2CCC[C@@H]21	i
Cc1ccnc(C(NC(=O)CCc2cc3n(n2)CCCNC3)C2CC2)c1 (configuration not stated)	28.2µM*
CC(NC(=O)c1ccc(N2CCCC2=O)cc1)c1ccccc1Cl (configuration not stated)	i
O=C(N[C@H](C1CCNCC1)C1CC(O)C1)c1ccccc1C(F)(F)F (some centres not stated)	i
CN(CCO)c1nc(-c2cccnc2)nc2ccccc12	i
COc1cccc([S+](=O)([O-])N2CCCC3(CC(c4ccccn4)=NO3)C2)c1 (configuration not stated)	i
Cc1cccc(NC(=O)C(C#N)C(=O)c2ccccc2Cl)c1 (configuration not stated)	i
COc1ccc(OCCOC(=O)c2ccc3c(c2)NC(=O)CS3)cc1	i
Cc1nc2ccccc2nc1CN1C(=O)NC2(CCCCCC2)C1=O	i
O=C1CC2(CCN(C(=O)C3CCc4ccccc43)CC2)CN1Cc1ccccc1 (configuration not stated)	i
COc1ccc(NC(=O)O[C@@H]2CO[C@H]3[C@@H]2OC[C@@H]3NS(=O)(=O)c2cccc3cccnc23)cc1	i
O=C(CCc1c[nH]c2ccccc12)Nc1ccc(N2CCCCC2)cc1	i
CC(C)CCN1CCC2(CC1)CC(=O)N(c1ccccc1)c1ccccc1O2	i
Cc1ccc(C(=O)N2CCN(c3nc4ccccc4o3)CC2)cc1	i
CC(=O)Nc1cccc(C(=O)NCc2nnc3ccc(-c4ccccc4)nn23)c1	31.6µM*
CC1(C)CC(=O)C(C=Nc2ccccc2)C(=O)C1	i
Cc1ccc(C(=O)N[C@H]2CO[C@H]3[C@@H]2OC[C@@H]3Nc2nccc(C(C)(C)C)n2)cc1	i
COc1ccccc1-c1cc(NC(=O)C(C)SC)n[nH]1 (configuration not stated)	i
SMILES	KDM5B inhibitor
Cc1nc(CCC(=O)N2CCc3c(nc(-c4ccccc4)[nH]c3=O)C2)n[nH]1	i
O=C(COc1ccccc1-n1cnnc1)NC1CCCc2c1[nH]c1ccccc21 (configuration not stated)	i
CCOC(=O)C(C)Oc1cccn2c(=O)c(-c3cc(C)n(-c4ccc(Cl)cc4)n3)c(C)nc12 (configuration not stated)	22.4µM*
COc1ccccc1C(=O)N1CCN(c2cc(-c3cccs3)[nH]n2)CC1	i
COc1ccc(-c2nccn3cc(C(=O)NCCc4cccnc4)nc23)cc1	28.2µM*
Cc1ccccc1NC(=O)N1CCc2c(c3cc(F)ccc3n2C)C1	28.2µM*
COC[C@@H]1CN(C(=O)c2ncccc2C)C[C@H]1C(N)=O	i
COc1ccc(-c2c(C(F)(F)F)oc3cc(OCC#N)ccc3c2=O)cc1OC	i
COc1ccc(CCNC(=O)c2nnn3cc(C)[nH]c(=O)c23)cc1OC	i
COC(=O)CNC(=O)c1ccc(-c2ccccc2)cc1	i
CC(=O)N1CCCC2(C1)CN(C)c1ccc(C(=O)NCC3CC3)cc12 (configuration not stated)	28.2µM*
O=c1[nH]c(Nc2ccccc2)nc2nccc(-c3ccco3)c12	i
C=CCNC(=O)[C@@H]1Cc2cn(CC#CC)c3cccc(c23)[C@H](CC(C)C)N1	i
FC(F)(F)c1cccc(NC(=S)NC2CC2)c1	i
C/C(=N/NC(=S)NC(C)C)c1ccc(C2CCCCC2)cc1	i
CC1(C(=O)Nc2ccccc2)COCc2cnc(Nc3ccccc3)nc21 (configuration not stated)	i
CC(C)c1ccc2c(c1)C1(CC(=O)Nc3c1sc(C(=O)O)c3-c1ccccc1F)C(=O)N2C (configuration not stated)	i
CCN(CC)C(=O)CN(C1CCCCC1)S(=O)(=O)c1ccc(Br)cc1	i
COCCN1CCC2(C1)CN(C)c1ccc(C(=O)NCC3CC3)cc12 (configuration not stated)	35.5µM*
Cc1cc(C(=O)N2CCCCCCNC(=O)[C@@H]3C[C@@H](c4nc(Cc5ccccc5)no4)C[C@@H]32)n(C)n1	i
CC(C)CNC(=O)C1c2ccccc2C(=O)N(Cc2ccccc2)C12CCCC2 (configuration not stated)	i
CCNC(=O)Cc1c[nH]c2ncc(-c3cccnc3OC)cc12	39.8µM*

High-throughput results as filed in PubChem BioAssay.
